Compounds without any hit were thinned out: in the full panel of roughly 83,000, 20% have a hit.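 Compound tested at a single concentration for 48 hours in 96-well plates; a percent growth value below 10 was scored as active.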 A number with no mark means an inactive call. The source made the active and inactive calls.
The compounds below were run on HL-60(TB) leukemia (assay: NCI-60 one-dose screen, 48 h (100 = growth as untreated, 0 = no growth, -100 = all killed)). Conditions: 10 µM unless noted.
`COc1ccccc1NC(=O)OCC12COCN1COC2` showed a growth of 102%. For `CC(C)COCC(CN(Cc1ccccc1)c1ccccc1)N1CCCC1` (stereo not given), the growth was 82.4%. Work on `CN1C(=O)/C(=C/c2ccc(C(=O)Nc3ncc(Cc4ccccc4Cl)s3)cc2)SC1=S` yielded a growth of 73.1%. `COc1cc2c(cc1NC(=O)C(Cl)Cl)-c1ccc(NC(=O)C(Cl)Cl)cc1C2` was tested, and the growth was -14.5% (active). For `COC(=O)[C@]12CC[C@@H](C)[C@H](C)[C@@H]1C1=CC[C@@H]3[C@@]4(C)C[C@@H](O)OC[C@](C)(C=O)C4C(=O)C[C@@]3(C)[C@]1(C)CC2` (stereo not given in full), the growth was -13.3% (active). Compound `O=S(=O)(NCCCNc1cc(-c2c(-c3cccc(O)c3)nc3sccn23)ccn1)c1cccc2ccccc12` has a growth of 41.3%. With `Cn1nc(-c2ccccc2)c2c(-c3ccccc3)onc2c1=O` the growth was 1.23% (active). `COc1ccc(-c2cc(-c3cc(OC)ccc3OC)nc(SCC(C)=O)c2C#N)cc1` showed a growth of 86.3%. For `Clc1ccc(C2CC(c3cccc(Nc4ccncc4)c3)=NN2c2cc(Cl)cc(Cl)c2)cc1` (stereo not given), the growth was 24.8%. `Cc1ccc(-c2nc([P+](c3ccccc3)(c3ccccc3)c3ccccc3)c(N3C[C@H]4C[C@H](C3)c3cccc(=O)n3C4)o2)cc1` showed a growth of 36.7%. Compound `Oc1ccc(C(c2ccc(O)cc2)c2ccc(Br)cn2)cc1` has a growth of 106%. `COc1cc(-c2cc(/C=C/C(=O)c3ccc(F)c(F)c3)[nH]n2)cc(OC)c1OC` showed a growth of 82.6%. `CC1(C)CC[C@]2(C(=O)Nc3ccccn3)CC[C@]3(C)C(=CC[C@@H]4[C@@]5(C)C/C(=C/c6ccncc6)C(=O)C(C)(C)[C@@H]5CC[C@]43C)[C@@H]2C1` was tested, and the growth was -0.971% (active). `C=C1c2nc3ccccc3n2C=C(c2ccc(Cl)cc2)N1Cc1ccc(OC)cc1` showed a growth of 53%. In the case of `CCCCCCCCCCCCCCCC[N+](C)(CCO)Cc1cnc[nH]1` (stereo not given), the growth is reported as -80.6% (active). For `O=C1/C=C/[C@@H](O)[C@@H]2C[C@@H](O)C[C@H]2/C=C/CCC[C@H](CCc2ccc(NC(=S)Nc3ccc4c(c3)C(=O)OC43c4ccc(O)cc4Oc4cc(O)ccc43)cc2)O1`, the growth was 4.65% (active). With `O=C1NCCS(=O)(=O)/C1=C\C=C\c1cccc(C(F)(F)F)c1` the growth was 1.71% (active). `Nc1nc(Cn2c(-c3nonc3N)nc3ccccc32)nc(N2CCCCC2)n1` showed a growth of 82.2%. Compound `O=C(c1ccc(-c2ccccc2)cc1)c1ccc([N+](=O)[O-])cc1` has a growth of 129%. `COc1cc(/C=C\c2cc(/C=C\c3ccc(O)c(OC)c3)n(C(=O)CNc3ccc(Cl)cc3)n2)ccc1O` was tested, and the growth was -11.6% (active). For `O=[N+]([O-])c1cccc(-c2ncc(-c3ccc(Cl)cc3Cl)[nH]2)c1`, the growth was 70.1%. `CC(=O)OC[C@]12CC[C@@H](/C(C)=N/O)[C@@H]1[C@H]1CC[C@@H]3[C@@]4(C)CCCNC(C)(C)[C@@H]4CC[C@@]3(C)[C@]1(C)CC2` gave a growth of 37.7%. In the case of `CO[C@H]1NC(=O)N(S(=O)(=O)c2ccc(Cl)cc2)[C@@H]1OC`, the growth is reported as 105%. In the case of `C=C(c1ccc(C(=O)NCCCn2ccnc2)cc1)c1cc2c(cc1C)C(C)(C)CCC2(C)C`, the growth is reported as -47.5% (active). Work on `CN1CC(c2ccc(Br)cc2)C(C(=O)c2ccc(Br)cc2)C12C(=O)Nc1ccccc12` (stereo not given) yielded a growth of 98.4%. `COc1cc(Br)c(-c2nc(-c3ccccc3)c(-c3ccccc3)n2Cc2ccccc2)cc1OC` gave a growth of 18.6%. In the case of `CC(=O)NNC(=S)N/C=C/c1c(C)ccc([N+](=O)[O-])c1[N+](=O)[O-]`, the growth is reported as 99.9%. For `C=C1C(=O)O[C@H]2[C@H]1CC/C(COC(=O)C(=O)c1c[nH]c3ccc(OC)cc13)=C\CC[C@@]1(C)O[C@@H]21`, the growth was -53.2% (active). In the case of `CCCc1cc(=O)n2c(C(=O)Nc3ccccc3OC)c(C(=O)Nc3ccc(F)cc3)sc2n1`, the growth is reported as 47.1% [30 µM]. In the case of `CC1C(/C=N/Nc2ccccc2)C(C#N)(C#N)C1(C#N)C#N` (stereo not given), the growth is reported as 54.3%. `NS(=O)(=O)c1ccc(N2N=C(c3ccc(Br)cc3)CC2c2cn(-c3ccccc3)nc2-c2ccc(Cl)cc2)cc1` (stereo not given) was tested, and the growth was 89.6%. In the case of `OC(c1ccccc1)c1ccccn1` (stereo not given), the growth is reported as 99.9%. Work on `CN(C)C1CCC(NC2=CC(=O)C=CC2=O)CC1` (stereo not given) yielded a growth of 114%. In the case of `NC(=O)Nc1cc(-c2cccc(F)c2)sc1C(=O)N[C@H]1CCCNC1`, the growth is reported as -29.9% (active). Compound `O=C(C1=Cc2cc3ccccc3n2Cc2cnnn21)c1ccc(F)cc1` has a growth of 98%. Compound `COc1cc(/C=C/c2cc(/C=C/c3ccc(O)c(OC)c3)[nH]c(=O)n2)ccc1O` has a growth of 61.3%. In the case of `O=C(O)c1cc(I)ccc1O`, the growth is reported as 103%. With `Cn1cc(-c2ccc3c(c2)ncn3-c2ccc(CC(=O)Nc3cc(C(C)(C)C)on3)cc2)cn1` the growth was 67.4%. For `COc1cc(-c2nn(-c3cccc(NC(=O)Nc4cc(C(F)(F)F)cc(C(F)(F)F)c4)c3)cc2-c2ccncc2)ccc1Cl`, the growth was -20.2% (active). In the case of `CC(=O)Nc1ccc(C(=O)COc2ccc(/C=C3\CCc4ccccc4C3=O)cc2)cc1`, the growth is reported as 102%.

Source: PubChem BioAssay (NCI)
